106 compounds from ChEMBL document CHEMBL3988442, “University of Dundee, Small-Polar-MMV Screening Library” (2021) can be followed below.

The whole screen tested about 53,000 compounds, of which about 900 (1.7%) showed an effect of 50% or more. Many of the other results were omitted from the sample, so strong results are more common in it than they were.

This experiment relates to Mycobacterium tuberculosis. Description: Cornell - Phenotypic assay to identify agents that inhibit growth of Mycobacterium tuberculosis. On the set-up: scale not given: direction of the effect not stated beside the values. It counts as functional. The conditions noted are these: 10 mM as filed; unlikely as a test dose.
`CCC1c2ccccc2CCN1CCNS(C)(=O)=O` (stereo unspecified): the “Percent Effect” value was -0.3963%.
Under `Cc1ccc(-c2nnc(C(C)NCCn3cc(C)cn3)o2)cc1` (stereo unspecified) stands -4.1%; under `Cc1nc[nH]c1CN1CCCN(c2nc3ccccc3s2)CC1`, 3.174%; under `Cc1n[nH]c(C2CN(CC(=O)NCCC3=CCCCC3)CCO2)n1` (stereo unspecified), -4.775%.
In the case of `CC(=O)Nc1cc(-c2cccc(F)c2F)n[nH]1`, the “Percent Effect” value was found to be 22.81%.
`CCS(=O)(=O)N1CCCCC1c1nc(CC(C)C)no1` (stereo unspecified): the “Percent Effect” value is on record as 28.4%.
On to `CC(C)c1cc(C(=O)N2CCN(Cc3ccsc3)CC2)n[nH]1`, for which the “Percent Effect” value is recorded as 50.59%.
Turning to `CC(C)NC(=O)[C@H](C)NC(=O)N1CCN(c2ccc(Cl)cc2)CC1`, the “Percent Effect” value was found to be -2.997%.
Regarding `Cc1ncc2c(n1)C1(CCN(C(=O)C3CC3)CC1)OCC2.Cl`, the “Percent Effect” value stood at 55.8%.
For the compound `Cc1cc(C)n(-c2cncc(NCCNC(=O)C(C)C)n2)n1`, the “Percent Effect” value is on record as 10.14%.
`COc1ccc(F)c(-c2ncccc2NC(=O)C(C)C)c1`: the “Percent Effect” value turned out to be -36.39%.
To `CCCNC(=O)c1nn(CC)cc1NC(=O)c1cn(C)nc1C` belongs 34.88%; to `Cc1cc(NC(=O)C2CCN(c3ncccc3C#N)CC2)no1`, -28.06%.
Regarding `Cc1cccc(NS(=O)(=O)c2cnn(C)c2)c1C#N`, the “Percent Effect” value is -1.344%.
As for `Cn1cc(CN2CCCC23CCN(c2nc4ccccc4s2)CC3)cn1`, the “Percent Effect” value is 13.88%.
Under `O=C(CN(Cc1ccccc1)CC1CCOCC1)NC(=O)NC1CC1` stands 16.06%; under `CC(C)Cn1ccc2c(NC(=O)c3n[nH]c4c3CCC4)cccc21`, 50.74%.
To `Cc1cccc(C(=O)N2C[C@@H](OCc3ccncc3)[C@@H]3OCCC[C@@H]32)n1.O=C(O)C(F)(F)F.O=C(O)C(F)(F)F` belongs 29.52%; to `CC(=O)N1CCC2(C1)CN(S(=O)(=O)c1ccccc1)C2`, 13.22%; to `Cc1cc(CN(C)C2CCCN(Cc3noc(C4CC4)n3)C2)on1` (stereo unspecified), 2.145%.
To `CCN(Cc1cccc(Cl)c1)Cc1ncc(C(C)(C)C)o1` belongs 0.2424%; to `Cc1cc(C)n(C2CN(Cc3noc(C4CC4)n3)C2)n1`, 7.043%.
On to `C/N=C1/c2cc3cc(OC)ccc3n2CCN1Cc1ccccc1.Cl`, for which the “Percent Effect” value is listed as 57.78%.
Regarding `COCCn1ccc2c(C(=O)Nc3nc4c(s3)CCC4)cccc21`, the “Percent Effect” value is reported as 15.95%.
Consider `c1cc(CN2CCCN(c3ccc4cc[nH]c4n3)CC2)ccn1`, for which the “Percent Effect” value is recorded as -9.703%.
As for `O=C(NS(=O)(=O)c1cccnc1)C1CC(c2ccccc2)=NO1` (stereo unspecified), the “Percent Effect” value is reported as 35.93%.
For `CC(C)Nc1nc(N2CCCC2)nc2c1CN(C)CC2`, the “Percent Effect” value was 33.38%.
`CCc1c(O)nc(SC(C)CC)n(-c2ccccc2)c1=O` (stereo unspecified): the “Percent Effect” value came to 96.76%.
With `O=C1CCC(C(=O)Nc2ccc(=O)n(Cc3ccccc3Cl)c2)N1` (stereo unspecified), the “Percent Effect” value turned out to be -13.24%.
With `O=C(C1CCCO1)N1C[C@@H]2CCN(c3cnccn3)C[C@@H]2C1.O=C(O)C(F)(F)F` (stereo partly specified), the “Percent Effect” value amounted to 30.53%.
Regarding `O=C(O)C(F)(F)F.O=C1COC2(CCN(Cc3nccs3)CC2)CN1c1ccccc1`, the “Percent Effect” value is reported as 8.785%.
In the case of `COc1cccc(NC(=O)N2CC[C@@H]3CN(C)S(=O)(=O)[C@@H]3CC2)c1`, the “Percent Effect” value was -43.46%.
With `CNc1cccc(C2CN(C(=O)c3c[nH]cn3)CCO2)n1` (stereo unspecified), the “Percent Effect” value is reported as 6.6%.
As for `O=C(Cn1ccnc1)N1CCCC(OCc2cccnc2)C1` (stereo unspecified), the “Percent Effect” value amounted to -41.24%.
For `CC(C)c1sc(Br)nc1C(=O)NCc1cccnc1`, the “Percent Effect” value was 16.15%.
On to `COCCCNC(=O)N1CCN(C(=O)c2nsc3ccccc23)CC1`, for which the “Percent Effect” value is 12.5%.
Regarding `COc1cc(N2CCC3(CCN(Cc4csc(C)n4)C3)CC2)ncn1.O=C(O)C(F)(F)F`, the “Percent Effect” value was 24.59%.
To `Cc1nc(C)n(CC2CN(Cc3cc(C#N)ccc3F)CCO2)n1` (stereo unspecified) belongs 13.34%; to `O=C(Cn1ccc2ccccc21)N1CCC(Oc2ncccc2Br)CC1`, 58.45%; to `CNC(=O)CN1CCN(C(=O)Nc2ccc(Cl)cc2F)CC1`, -7.252%.
To `CN(C)S(=O)(=O)NC1CC(=O)N(c2ccccc2Cl)C1` (stereo unspecified) belongs 14.57%; to `Cc1cc(C(=O)NC2CCN(CC(N)=O)CC2)nn1C(C)(C)C`, 11.5%; to `Cc1cc(=O)[nH]c(-n2nc(-c3ccccc3)cc2N)n1`, 94.92%.
With `CCc1ccc(NC(=O)N2C[C@H]3C[C@H](C(=O)N4CCCC4)[C@@H](C2)O3)cc1`, the “Percent Effect” value was determined as -25.04%.
As to `CCCN1C[C@H]2CC[C@@H]1CN(Cc1ccc(-n3cccn3)cc1)C2`, the “Percent Effect” value was 53.91%.
With `Cc1cc2c(cc1Cl)C=CC1(CCN(C(=O)N3CCOCC3)CC1)O2`, the “Percent Effect” value is on record as 23.79%.
As for `COC(=O)[C@]12CNC[C@H]1CN(Cc1nc(C)c[nH]1)C2`, the “Percent Effect” value was determined as -13.35%.
On to `CC(C)C(=O)N1CCC(c2c(C(N)=O)sc3ccccc23)C1` (stereo unspecified), for which the “Percent Effect” value is on record as -20.56%.
With `O=C(CN(Cc1ccccc1)CC1CCOCC1)Nc1nccs1`, the “Percent Effect” value was 42.61%.
Take `Cc1nn(CCO)c(C)c1CNC1CCOc2ccccc21.Cl` (stereo unspecified): the “Percent Effect” value is reported as 28.69%.
As to `Cc1cc(F)ccc1N1CCC(N2C[C@@H](CN(C)C)[C@@H](CO)C2)CC1`, the “Percent Effect” value amounted to 20.05%.
Turning to `O=C(NC[C@]12COC[C@H]1CN(CC1CCOCC1)C2)c1ccccc1.O=C(O)C(F)(F)F`, the “Percent Effect” value is given as 14.72%.
For `Oc1ccc(Cl)cc1CNCc1ccccc1Cl`, the “Percent Effect” value came out at 26.21%.
Take `CN(C)Cc1cc(=O)n2c(n1)CN(C(=O)c1ccc[nH]1)CCC2.O=C(O)C(F)(F)F`: the “Percent Effect” value is reported as -35.4%.
On to `CCn1cc(NC(=O)CN2CCC(Oc3ccc(F)cc3)CC2)c(C)n1.Cl`, for which the “Percent Effect” value came out at 59.25%.
To `COc1ccc(C(=O)NS(C)(=O)=O)cc1-c1ccccc1` belongs 36.61%.
For `CCS(=O)(=O)N1CCc2ccc(NC(=O)Nc3ccccc3)cc21`, the “Percent Effect” value is 24.03%.
For the compound `CCCn1cc(-c2cc(-c3cnc(OC)nc3)c(C#N)c(N)n2)c(C)n1`, the “Percent Effect” value is listed as 56.67%.
To `NC(=O)N1CCc2ncc(CNC(=O)CC3CC3)n2CC1` belongs -19.97%; to `N#Cc1cccc(NC2CC(=O)N(Cc3ccccc3Cl)C2)n1` (stereo unspecified), -13.97%.
Consider `COc1ccc2c(c1)OCC(CNc1cc(N)nc(SC)n1)C2` (stereo unspecified), for which the “Percent Effect” value came out at 106.6%.
Under `CCc1sc(-c2nnc(CNCCn3cccn3)o2)cc1C` stands -21.28%; under `CCCc1cc(=O)[nH]c(SCc2ccccn2)n1`, -4.123%.
For the compound `CNC(=O)[C@@H]1CC[C@@H]2[C@@H](CCN2Cc2ccccc2F)O1.O=C(O)C(F)(F)F`, the “Percent Effect” value is reported as -11.16%.
In the case of `COc1cc(C)cc(OC)c1C(C(=O)O)N(C)Cc1c(C)nn(C)c1C` (stereo unspecified), the “Percent Effect” value is on record as 1.527%.
Under `NC(=O)C1CCCN1C(=O)c1cc(C2CC2)nc2ccc(F)cc12` (stereo unspecified) stands -27.79%; under `Cl.NC1CCc2nc(-c3cccnc3)nc(Nc3ccc(F)cc3)c2C1` (stereo unspecified), 98.04%; under `COCC(=O)N1CCOC(c2cccc(-c3cncnc3)n2)C1` (stereo unspecified), -11.99%.
In the case of `COc1cc(C(=O)NS(=O)(=O)c2cc(Cl)sc2Cl)ccc1OC(F)F`, the “Percent Effect” value was found to be 83.5%.
Turning to `COC1CCN(C(=O)c2c(Cl)c3ccccc3n2C)CC1`, the “Percent Effect” value is recorded as 49.28%.
`COc1ccc(CNC(=O)Nc2ccc(S(=O)(=O)C(F)F)cc2)cc1`: the “Percent Effect” value was 13.14%.
On to `O=C(O)C(F)(F)F.O=C1CC2(CCN(Cc3ccccn3)C2)CN1c1cncnc1` (stereo unspecified), for which the “Percent Effect” value is recorded as 17.37%.
`CSCC[C@@H](CO)Nc1nc(-c2ccccn2)nc2c1c(C)nn2C`: the “Percent Effect” value came out at 2.174%.
In the case of `O=C(c1cnco1)N1CCC(Cc2cnc3ccccc3c2)CC1`, the “Percent Effect” value is on record as 64.83%.
As for `COc1nccnc1-c1cc(NC2CCNCC2)nc2[nH]ccc12`, the “Percent Effect” value is 48.16%.
Take `CCC(C)N1CCc2nc(N3CCCC3)nc(NC(C)C)c2C1` (stereo unspecified): the “Percent Effect” value came to -13.77%.
Consider `CCn1nc(C)c2ncnc(N(C)C)c21`, for which the “Percent Effect” value is on record as -48.95%.
`CNc1nc2c(s1)C(c1cccc(F)c1F)CC(=O)N2` (stereo unspecified): the “Percent Effect” value was found to be -9.045%.
Under `O=C(CC1CCCC1)N1CCC(c2cc3ncccc3c(O)n2)CC1` stands -42.1%; under `Cn1cccc1C(O)CNC(=O)COc1ccc(Cl)cc1Cl` (stereo unspecified), 63.83%; under `Cc1cnc(C(=O)N2CCN3C[C@H](OCc4cccnc4)C[C@H]3C2)cn1`, -31.84%.
On to `COc1ccccc1NC(=O)CC(C)NCc1scnc1C` (stereo unspecified), for which the “Percent Effect” value is -11.77%.
As to `CC(C)Oc1ncnc2c1CCN(Cc1ccco1)CC2.O=C(O)C(F)(F)F`, the “Percent Effect” value is 21.95%.
`Cc1cc(C2CCC2)nc(N2CCC3(CCNC(=O)CC3)CC2)n1`: the “Percent Effect” value was determined as 19.37%.
For the compound `Cn1cc(-c2cnc(N3CCOCC3)nc2)cc1C(=O)O`, the “Percent Effect” value stood at 44.3%.
Turning to `O=C(CCS(=O)(=O)C1CCCC1)N1CCCC1c1ccsc1` (stereo unspecified), the “Percent Effect” value came to -6.93%.
`COc1ccc2cc(NC(=O)CCNc3ncccn3)cnc2c1`: the “Percent Effect” value is on record as -7.502%.
Regarding `CC(C)(C)n1ncc2c(=O)[nH]c(N3CC(O)C3)nc21`, the “Percent Effect” value came out at -9.536%.
To `COc1cccc(Cl)c1C(C(=O)O)N1CCC(Cn2cccn2)CC1` (stereo unspecified) belongs -18.71%; to `COCCn1ccc2cc(C(=O)NC3CCOC(C)(C)C3)ccc21` (stereo unspecified), 51.29%; to `Cc1cc(NC(=O)CN2CCN(C3CCCC3)C(=O)C2)nn1C`, 12.31%.
`Cc1nn(C)c2nc(NCCCN3CCCC(CO)C3)sc12` (stereo unspecified): the “Percent Effect” value is on record as 5.889%.
To `CCCc1nc(C)c(C(=O)NCCN2CCN(CC)CC2)s1` belongs 13.14%.
For `Cl.c1csc(-c2noc(C3CNC3)n2)c1`, the “Percent Effect” value came to 106.9%.
Under `COc1ccc(CNC(C)c2cccc(Cl)c2)c(OC)c1OC` (stereo unspecified) stands -6.089%; under `COc1ccc(C(=O)NCCNC(=O)c2scnc2Cl)cc1`, -54.01%.
With `O=C(O)CC(CC(=O)NCCc1cccs1)c1cccs1` (stereo unspecified), the “Percent Effect” value was 23.94%.
As to `CCCN1CCC(c2cc(CCOc3ccc(C(F)(F)F)cc3)[nH]n2)C1` (stereo unspecified), the “Percent Effect” value is 74.52%.
Regarding `CNc1snc(C)c1C(=O)N1CCCC(n2cc(C)cn2)C1` (stereo unspecified), the “Percent Effect” value amounted to -17.18%.
As for `N#Cc1cccnc1OC1CCN(C(=O)c2cc(C3CC3)on2)CC1`, the “Percent Effect” value is on record as 39.39%.
`N#Cc1cn[nH]c1NCc1cc(Br)ccc1O`: the “Percent Effect” value is -2.668%.
As for `CNc1nc2c(s1)C(c1ccc(F)cc1Cl)CC(=O)N2` (stereo unspecified), the “Percent Effect” value is 32.27%.
As for `CN(CCC(F)(F)F)c1nc2ccccc2c(=O)[nH]1`, the “Percent Effect” value came out at -4.598%.
`Cc1ccc(CN2C[C@H](OCCN(C)C)[C@H]3COC[C@H]32)o1.O=C(O)C(F)(F)F.O=C(O)C(F)(F)F`: the “Percent Effect” value is recorded as 19.04%.
Regarding `COc1ccc(NC(=O)C2CC(=O)n3cnnc3S2)cc1` (stereo unspecified), the “Percent Effect” value is 106.3%.
`Cc1cc(-c2ccnn2C)nc(C2CCCN(S(C)(=O)=O)C2)n1` (stereo unspecified): the “Percent Effect” value stood at 51.61%.
